For part of these data: Measured potencies and affinities stand elsewhere. Activity calls are given as the source filed them.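 The calls were made as follows, unless noted: active = earlier screen potentiator hit that boosts the TRPC4 ion channel at some dose, with a dose response; inactive = no potentiation, no dose response, or not a prior hit.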
What was measured:
[1] = test system: TRPC4 beta (transient receptor potential cation channel C4), mouse; test: activators of mouse TRPC4 channel, confirmation, cell-based, Fluo4 calcium, HEK293 TRPC4beta/mu-opioid, duplicates, 10 µM (AID 2426;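 active = fluorescence ratio normalized to control raised more than 50% in primary screen plus both repeat runs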;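 as to activation: percent rise of integrated ratio over buffer wells lacking compound which define 0%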); settings: Fluo4 calcium fluorescence, at 10 µM; active compounds read high
[2] = test system: transient receptor potential cation channel C4 beta (TRPC4), mouse; test: activators of mouse TRPC4 channel, confirmation, cell-based, second round, Fluo4, HEK293 TRPC4beta/mu-opioid, 1 µM (AID 2461;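 active = primary screen active and over 50% activation in each of two duplicate runs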;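 as to activation: 0% = wells without test compound as baseline of integrated fluorescence ratio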); settings: Fluo4 calcium fluorescence, at 1 µM; active compounds read high
[3] = test system: TRPC4 (transient receptor potential cation channel C4 beta), mouse; test: positive allosteric modulators of mouse TRPC4, confirmation, cell-based, second round, Fluo-4, HEK293 TRPC4beta/mu-opioid, 1 µM (AID 2554;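 active = primary screen hit whose fluorescence ratio, in both repeats, exceeds the weak agonist control mean by 3 SD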); settings: DAMGO EC20, Fluo-4 calcium flux, at 1 µM; active compounds read high
[4] = test system: TRPC4 beta (transient receptor potential cation channel C4), mouse; test: positive allosteric modulators of mouse TRPC4, confirmation, cell-based, Fluo-4, HEK293 TRPC4beta/mu-opioid (AID 2555;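 active = primary screen hit whose calcium fluorescence ratio, in both repeats, exceeds the weak agonist control mean by 3 SD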); settings: DAMGO EC20, Fluo-4 calcium flux, at 10 µM; active compounds read high
[5] = biological target: Short transient receptor potential channel 4 (Mus musculus) (UniProt Q9QUQ5); test: inhibitors of mouse TRPC4 channel, confirmation, cell-based, Fluo4, HEK293 TRPC4beta/mu-opioid (AID 2636;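 active = calcium signal cut by more than 3 SD below the full-agonist control yet still positive, in both repeats and the earlier primary screen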); settings: DAMGO, Fluo4 calcium flux, at 10 µM; active compounds read high
[6] = biological target: Short transient receptor potential channel 4 (Mus musculus) (UniProt Q9QUQ5); test: inhibitors of mouse TRPC4 channel, confirmation, cell-based, second round, Fluo4, HEK293 TRPC4beta/mu-opioid, 1 µM (AID 2637;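 active = calcium signal ratio cut to more than 3 SD under the fully stimulated control mean yet still positive, in both repeats and the primary screen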); settings: Fluo4 calcium flux, DAMGO, at 1 µM; active compounds read high
[7] = biological target: Short transient receptor potential channel 4 (Mus musculus) (UniProt Q9QUQ5); test: TRPC4 positive allosteric modulators, dose response, cell-based, HEK293 TRPC4/mu-opioid, Fluo-4 calcium, EC20 DAMGO (AID 434941);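 also: calcium entry triggered by an EC20 dose of DAMGO at the co-expressed mu-opioid receptor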
[8] = biological target: Short transient receptor potential channel 4 (Mus musculus) (UniProt Q9QUQ5); test: mouse TRPC4 channel inhibitors, dose response, cell-based, HEK293 TRPC4/mu-opioid, Fluo-4 calcium (AID 434942;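 active = primary screen inhibitor hit that blocks the TRPC4 channel at some tested dose, yielding a dose curve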)
[9] = biological target: Short transient receptor potential channel 6 (Mus musculus) (UniProt Q61143); test: inhibition of mouse TRPC6 channel, confirmation, selectivity assay for TRPC4 inhibitor project, cell-based, HEK293, membrane potential dye, duplicate (AID 434948;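 active = active in primary screen and both duplicates, each dropping signal beyond three positive-control SD with fluorescence still positive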); settings: HEK293 TRPC6, membrane potential dye fluorescence, at 10 µM, stimulated with maximal-effect acetylcholine; active compounds read high
[10] = biological target: Short transient receptor potential channel 6 (Mus musculus) (UniProt Q61143); test: activation of mouse TRPC6 channel, confirmation, selectivity assay for TRPC4 activator project, cell-based, HEK293, membrane potential dye, duplicate (AID 434950;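 active = membrane potential signal rise above negative control mean plus 3 SD in both duplicates, also active in the earlier TRPC4 screen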;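 as to activation: 0% = buffer only wells and 100% = acetylcholine maximal-effect wells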); settings: HEK293 TRPC6, membrane potential fluorescence, at 10 µM; active compounds read high
[11] = biological target: Short transient receptor potential channel 6 (Mus musculus) (UniProt Q61143); test: TRPC6 potentiation by TRPC4 potentiator hits, confirmation, selectivity assay for TRPC4 potentiator project, HEK293 cells, membrane potential dye, duplicate (AID 434952;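 active = compound raising the membrane signal above positive-control mean plus 3 SD in both repeats, and a primary screen hit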); settings: HEK293 TRPC6, membrane potential dye fluorescence, at 10 µM, maximal acetylcholine added after compound; active compounds read high
[12] = biological target: Short transient receptor potential channel 4 (Mus musculus) (UniProt Q9QUQ5); test: calcium flux activators in TRPC4/5HT1a cells, counter-screen for TRPC4 activator project, cell-based, second counter screen, HEK293 TRPC4/5HT1a, Fluo-4 (AID 434977;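 active = calcium signal rise above buffer-control mean plus 5 SD in both duplicates, and also a hit in the primary screen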;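 as to activation: plate controls were assay buffer for no effect and maximal serotonin response for full effect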); settings: Fluo-4 calcium flux, at 10 µM; active compounds read high
[13] = calcium flux inhibitors in TRPC4/5HT1a cells, confirmation, counter-screen for TRPC4 inhibitor project, cell-based, second counter screen, HEK293 TRPC4/5HT1a, Fluo-4 (AID 434978;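 active = primary screen active whose calcium signal fell more than 3 SD beyond the full-serotonin control mean in both duplicate plates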;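 also: serotonin given first at submaximal then at maximal dose after compound preincubation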); settings: Fluo-4 calcium flux, at 10 µM, serotonin added to trigger calcium flux; active compounds read high
[14] = test system: TRPC4 (mouse), co-expressed with 5HT1a in HEK293; test: calcium flux potentiators in TRPC4/5HT1a cells, confirmation, counter-screen for TRPC4 potentiator project, cell-based, second counter screen, HEK293 TRPC4/5HT1a, Fluo-4 (AID 434979;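 active = signal rise over 3 SD above mean of control wells given weak agonist, in both repeats and first screen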); settings: Fluo-4 calcium flux, at 10 µM, serotonin added at its EC20 dose; active compounds read high
[15] = calcium flux activation in mu-opioid HEK293 cells, confirmation, counter-screen for TRPC4 activator project, cell-based, HEK293 mu-opioid receptor line (AID 449723;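 active = hit in primary screen, with calcium signal over 5 SD above buffer well mean in both duplicates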;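 also: counter screen cells carry the mu-opioid receptor alone and lack TRPC4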); settings: Fluo-4 calcium fluorescence, at 10 µM; active compounds read high
[16] = calcium flux enhancement in mu-opioid HEK293 cells, confirmation, counter-screen for TRPC4 allosteric potentiator project, cell-based, HEK293 mu-opioid receptor line (AID 449724;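 active = calcium signal rise more than 3 SD above the low-dose agonist control mean, in both duplicate plates and the primary screen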;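 also: HEK293 cells carrying mu-opioid receptor only with no TRPC4 channel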); settings: Fluo-4 calcium flux, at 10 µM, compound added before EC20 DAMGO stimulus; active compounds read high

Sequence of Short transient receptor potential channel 6 (Mus musculus) (Q61143 whole entry, looked up): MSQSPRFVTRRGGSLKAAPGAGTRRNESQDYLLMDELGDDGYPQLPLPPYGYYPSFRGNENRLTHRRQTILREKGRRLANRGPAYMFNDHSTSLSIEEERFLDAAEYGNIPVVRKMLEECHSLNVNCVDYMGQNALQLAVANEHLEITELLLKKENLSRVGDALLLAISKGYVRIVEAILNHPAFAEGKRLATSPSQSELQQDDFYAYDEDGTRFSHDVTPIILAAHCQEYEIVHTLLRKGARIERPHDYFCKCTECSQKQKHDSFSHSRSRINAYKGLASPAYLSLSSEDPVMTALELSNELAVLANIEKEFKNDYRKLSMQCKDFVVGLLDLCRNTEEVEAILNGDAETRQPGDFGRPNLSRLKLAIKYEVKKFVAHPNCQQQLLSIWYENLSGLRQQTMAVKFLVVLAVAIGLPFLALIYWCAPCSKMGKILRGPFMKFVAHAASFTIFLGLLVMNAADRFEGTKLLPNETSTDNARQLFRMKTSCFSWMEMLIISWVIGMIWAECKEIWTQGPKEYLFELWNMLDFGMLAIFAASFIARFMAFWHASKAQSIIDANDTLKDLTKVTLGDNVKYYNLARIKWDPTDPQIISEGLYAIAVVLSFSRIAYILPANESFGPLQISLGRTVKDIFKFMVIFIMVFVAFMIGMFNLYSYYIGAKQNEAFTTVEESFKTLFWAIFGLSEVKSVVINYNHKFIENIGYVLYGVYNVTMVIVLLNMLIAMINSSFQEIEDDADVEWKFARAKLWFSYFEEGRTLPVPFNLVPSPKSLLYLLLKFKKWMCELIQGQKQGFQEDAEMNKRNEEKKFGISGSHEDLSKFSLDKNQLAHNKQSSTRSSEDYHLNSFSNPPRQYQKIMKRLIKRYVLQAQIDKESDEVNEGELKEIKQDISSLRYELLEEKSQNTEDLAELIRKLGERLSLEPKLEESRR
Sequence of Short transient receptor potential channel 4 (Mus musculus) (Q9QUQ5 whole entry, looked up): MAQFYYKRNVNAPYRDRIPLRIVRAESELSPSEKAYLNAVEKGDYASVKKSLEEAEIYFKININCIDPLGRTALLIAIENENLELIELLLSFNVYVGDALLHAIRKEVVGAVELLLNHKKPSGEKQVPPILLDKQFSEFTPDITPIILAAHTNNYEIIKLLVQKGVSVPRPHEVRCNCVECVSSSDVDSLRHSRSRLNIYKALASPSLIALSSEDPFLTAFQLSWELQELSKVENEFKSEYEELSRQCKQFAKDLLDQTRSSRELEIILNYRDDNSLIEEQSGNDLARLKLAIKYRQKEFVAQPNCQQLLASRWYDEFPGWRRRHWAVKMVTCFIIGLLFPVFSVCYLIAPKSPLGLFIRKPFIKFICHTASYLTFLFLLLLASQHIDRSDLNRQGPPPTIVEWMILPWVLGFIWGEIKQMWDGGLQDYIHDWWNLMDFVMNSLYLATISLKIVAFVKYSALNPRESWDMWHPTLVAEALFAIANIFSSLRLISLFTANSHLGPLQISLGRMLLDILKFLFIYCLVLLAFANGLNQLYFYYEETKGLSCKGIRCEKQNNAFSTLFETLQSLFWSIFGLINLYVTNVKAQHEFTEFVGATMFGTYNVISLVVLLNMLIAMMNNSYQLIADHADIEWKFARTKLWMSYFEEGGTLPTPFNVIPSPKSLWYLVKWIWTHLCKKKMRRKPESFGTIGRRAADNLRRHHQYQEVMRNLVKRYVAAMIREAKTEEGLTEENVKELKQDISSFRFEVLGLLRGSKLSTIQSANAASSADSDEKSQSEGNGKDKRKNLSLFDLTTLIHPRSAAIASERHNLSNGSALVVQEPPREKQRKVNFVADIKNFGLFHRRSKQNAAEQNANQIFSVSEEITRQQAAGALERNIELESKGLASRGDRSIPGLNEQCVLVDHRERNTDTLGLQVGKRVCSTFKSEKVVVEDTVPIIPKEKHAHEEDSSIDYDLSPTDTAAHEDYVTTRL

CCN1/C(=C\c2ccc3cc(C)ccc3[n+]2CC)Sc2cc(C)c(C)cc21
inactive: outcome [2] | outcome [3] | outcome [5] | outcome [6] | outcome [7] | outcome [8] | outcome [9] | outcome [10] | outcome [11] | outcome [13]
active: activation [1] 177% | potentiation [4] 59% | activation [12] 66.7% | potentiation [14] 41.7% | activation [15] 152% | activation [16] 1520%

O=C(Nc1ccc(Cl)cc1)N1CCC(c2nc(-c3cccs3)no2)CC1
inactive: outcome [2] | outcome [3] | outcome [4] | outcome [5] | outcome [6] | outcome [7] | outcome [8] | outcome [9] | outcome [10] | outcome [11] | outcome [13] | outcome [14] | outcome [15] | outcome [16]
active: activation [1] 158% | activation [12] 46.6%

COc1ccc(CN2CCC(N(CCc3ccccc3)Cc3ccccc3)CC2)c(OC)c1
active: activation [1] 95% | activation [10] 44%
inactive: outcome [2] | outcome [3] | outcome [4] | outcome [5] | outcome [6] | outcome [7] | outcome [8] | outcome [9] | outcome [11] | outcome [12] | outcome [13] | outcome [14] | outcome [15] | outcome [16]

COc1ccc(CC(=O)NCC(c2ccc(OC)cc2)N(C)C)cc1 (stereo not given)
active: activation [1] 200% | activation [2] 95% | activation [10] 46.5%
inactive: outcome [3] | outcome [4] | outcome [5] | outcome [6] | outcome [7] | outcome [8] | outcome [9] | outcome [11] | outcome [12] | outcome [13] | outcome [14] | outcome [15] | outcome [16]

CCc1cccc(C)c1NC(=S)NCC(c1cccnc1)N(C)C (stereo not given)
active: activation [1] 80% | activation [2] 82%
inactive: outcome [3] | outcome [4] | outcome [5] | outcome [6] | outcome [7] | outcome [8] | outcome [9] | outcome [10] | outcome [11] | outcome [12] | outcome [13] | outcome [14] | outcome [15] | outcome [16]

COCC1CCN(Cc2cn(-c3ccccc3F)nc2-c2cc(C)sc2C)CC1
active: activation [1] 95% | activation [10] 69.5%
inactive: outcome [2] | outcome [3] | outcome [4] | outcome [5] | outcome [6] | outcome [7] | outcome [8] | outcome [9] | outcome [11] | outcome [12] | outcome [13] | outcome [14] | outcome [15] | outcome [16]

CCOC(=O)C1(CCCc2ccccc2)CCN(Cc2cnn(C)c2)CC1
inactive: outcome [2] | outcome [3] | outcome [4] | outcome [5] | outcome [6] | outcome [7] | outcome [8] | outcome [9] | outcome [11] | outcome [12] | outcome [13] | outcome [14] | outcome [15] | outcome [16]
active: activation [1] 92% | activation [10] 69%

CN(CCc1ccccn1)C(=O)CC1C(=O)NCCN1Cc1ccc(-c2ccccc2)cc1 (stereo not given)
inactive: outcome [2] | outcome [3] | outcome [4] | outcome [5] | outcome [6] | outcome [7] | outcome [8] | outcome [9] | outcome [11] | outcome [13] | outcome [14] | outcome [15] | outcome [16]
active: activation [1] 130% | activation [10] 42.5% | activation [12] 31.3%

COc1c2c(cc3c1C(CC(O)Cc1ccccc1)N(C)CC3)OCO2 (stereo not given)
active: activation [1] 110% | activation [10] 43%
inactive: outcome [2] | outcome [3] | outcome [4] | outcome [5] | outcome [6] | outcome [7] | outcome [8] | outcome [9] | outcome [11] | outcome [12] | outcome [13] | outcome [14] | outcome [15] | outcome [16]

Cc1sc2ncnc(NCC(c3ccco3)N3CCCC3)c2c1C (stereo not given)
active: activation [1] 143% | activation [2] 178% | activation [12] 78.8%
inactive: outcome [3] | outcome [4] | outcome [5] | outcome [6] | outcome [7] | outcome [8] | outcome [9] | outcome [10] | outcome [11] | outcome [13] | outcome [14] | outcome [15] | outcome [16]

CCN1CCN(c2ccc(S(=O)(=O)N3CCOCC3)cc2NC(=O)c2ccccc2SC)CC1
active: activation [1] 316% | activation [2] 110% | activation [12] 81.4%
inactive: outcome [3] | outcome [4] | outcome [5] | outcome [6] | outcome [7] | outcome [8] | outcome [9] | outcome [10] | outcome [11] | outcome [13] | outcome [14] | outcome [15] | outcome [16]

COc1ccc(C(CNc2nc(-c3cccnc3)nc3ccccc23)N(C)C)cc1 (stereo not given)
inactive: outcome [3] | outcome [4] | outcome [5] | outcome [6] | outcome [7] | outcome [8] | outcome [9] | outcome [10] | outcome [11] | outcome [13] | outcome [14] | outcome [15] | outcome [16]
active: activation [1] 235% | activation [2] 84% | activation [12] 18%

Cc1csc2c(N3CCN(C(=O)Nc4ccc(Cl)c(Cl)c4)CC3)ncnc12
active: activation [1] 115% | activation [12] 40.3%
inactive: outcome [2] | outcome [3] | outcome [4] | outcome [5] | outcome [6] | outcome [7] | outcome [8] | outcome [9] | outcome [10] | outcome [11] | outcome [13] | outcome [14] | outcome [15] | outcome [16]

CCn1c(N2CCN(C(=S)NCCc3ccccc3)CC2)nc2ccccc21
active: activation [12] 21%
inactive: outcome [1] | outcome [2] | outcome [3] | outcome [4] | outcome [5] | outcome [6] | outcome [7] | outcome [8] | outcome [9] | outcome [10] | outcome [11] | outcome [13] | outcome [14] | outcome [15] | outcome [16]

COc1ccc(/C=N/NC(=O)C2COc3ccccc3O2)cc1OC (stereo not given)
active: activation [1] 114% | activation [2] 59% | activation [10] 45% | activation [12] 52.1%
inactive: outcome [3] | outcome [4] | outcome [5] | outcome [6] | outcome [7] | outcome [8] | outcome [9] | outcome [11] | outcome [13] | outcome [14] | outcome [15] | outcome [16]

Source: PubChem BioAssay
